From PubChem BioAssay
Only some compounds are listed: those with a hit (about 19% of all), similar ones and a draw of the others.
IL1B secr inh – inflammasome signaling inhibition, IL-1 beta readout; 360,000 compounds, 4.7% hits; THP-1 LPS/ATP IL-1B secretion, AlphaLISA, 16 h; hits give low values; activity change, % at 57.5 µM; AID 743279; in the data active means activity change below about -50%; inconclusive means mostly about -30% to -49%
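Secreted IL-1B measured by AlphaLISA bead assay after 16 h compound exposure of THP-1 cells; compounds (final up to 57.5 uM) added 1 h before LPS (250 ng/mL) and ATP (1.25 mM) stimulation; lower signal means less secretion.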
HT1080-NT tox – kills 2HG-producing HT-1080-NT fibrosarcoma cells; HT-1080-NT fibrosarcoma viability, CellTiter-Glo ATP luminescence, 48 h; Potency, µM (highest dose often 46.1 µM), usual class: cytotoxic; 360,000 compounds, 1.6% hits; AID 686970;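 further: NT is the 2HG producing partner of a matched IDH1 knockdown line; nearly all actives have a fitted effect of over 55% in size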
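Viability by CellTiter-Glo luminescence after 48 h compound exposure at 37C of HT-1080-NT cells (750/well, RPMI, 5% FBS). % activity scaled between DMSO wells and medium-only wells, then curve-fitted and categorized by curve class.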
DT40 TDP1 no CPT – qHTS for Inhibitors of human tyrosyl-DNA phosphodiesterase 1 (TDP1): qHTS in cells in absence of CPT; 420,000 compounds, 15% hits; DT40 Tdp1-/- hTDP1 cells, no CPT, ATP luminescence, 48 h; Potency, µM (series often up to 46.2 µM), most hits filed as inhibitors; further: nearly all actives have a fitted effect of over 55% in size
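Seeded 400 DT40-hTDP1 cells/well (vehicle DMSO, no 20 nM CPT); pinned compounds; ≥48 hr at 37 °C; CellTiter-Glo luminescence as viability measure.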
DT40 TDP1 CPT – growth inhibition of DT40 Tdp1-/-;hTDP1 cells with camptothecin (screen for TDP1 inhibitors); Potency, µM (doses to about 46.2 µM), hits mostly inhibitors; AID 686979; 420,000 compounds, 12% hits; chicken DT40 Tdp1-/-;hTDP1 cells + 20 nM CPT, ATP luminescence, 48 h; further: nearly all actives have a fitted effect of over 55% in size
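Chicken DT40 Tdp1-/- cells stably complemented with human TDP1 were seeded at 400 cells/well in medium containing 20 nM camptothecin, exposed to pin-transferred compounds, and grown at 37 °C for at least 48 hr. Viability was read as ATP luminescence.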
HT1080 IDH1KD tx – kills HT-1080 cells with IDH1 knockdown | 360,000 compounds, 2% hits | Potency, µM (titrated, usually from 46.1 µM), usual class: cytotoxic | AID 686971 | HT-1080 IDH1 knockdown viability, ATP luminescence, 48 h
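Using the IDH1-knockdown HT-1080 line run in the same batch and compound series as the NT line, viability after 48 h at 37 °C was determined by CellTiter-Glo luminescence and expressed as % activity.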
Large screens that a line does not name were inactive; ! = not active in a repeat. Unless noted, the call rests on the fitted dose curve; in most records, active means well fitted curve in the direction sought with a large enough effect; inconclusive means small, poorly fitted or top-dose-only effect, or another doubt; inactive means no such curve, though single readings can be large; an effect the other way counts as inactive or inconclusive.

CNC(=S)NC1(C)CCS(=O)(=O)C1 (centres undefined)	none
CCCOCc1cc(CN2CCN(c3ccccc3OC)CC2)c(O)c2ncccc12	DT40 TDP1 no CPT 2.9µM, DT40 TDP1 CPT 4.6µM (no result: IL1B secr inh, HT1080-NT tox, HT1080 IDH1KD tx)
CCNC(=O)C1(C)CCCN(Cc2cccc(Oc3ccccc3)c2)C1 (centres undefined)	DT40 TDP1 no CPT 21µM, DT40 TDP1 CPT 18µM
COc1ccccc1CNC(=O)/C=C/c1cc2c(cc1Br)OCO2	none
CCOC(=O)Cc1cc(=O)[nH]c(Nc2nc3ccccc3o2)n1	DT40 TDP1 no CPT inconclusive, DT40 TDP1 CPT inconclusive
CCN1CCN(C(CC(C)C)c2nnnn2CS(=O)(=O)c2ccc(C)cc2)CC1 (centres undefined)	IL1B secr inh -73
Cc1ccc(OCC(=O)N(Cc2ccc(N(C)C)cc2)C2CCS(=O)(=O)C2)cc1C (centres undefined)	IL1B secr inh -71.8
N=c1oc2ccc(Br)cc2cc1C(=O)NCc1ccc(F)cc1	DT40 TDP1 no CPT 8.2µM, DT40 TDP1 CPT inconclusive
Cc1ccc2nc(-c3ccc(Br)cc3)cc(C(=O)NCC3CCCO3)c2c1 (centres undefined)	DT40 TDP1 no CPT 15µM, DT40 TDP1 CPT 15µM
N#Cc1ncc(-c2ccc3c(c2)OCCOCCOCCOCCOCCO3)nc1C#N	DT40 TDP1 no CPT 13µM, DT40 TDP1 CPT 12µM
Cc1ccc(Cc2nc3ccccc3nc2SCC(=O)N2CCN(c3ccccc3)CC2)cc1	none (no result: IL1B secr inh, HT1080-NT tox, HT1080 IDH1KD tx)
O=C(Nc1ccc(Nc2ccccc2)cc1)Nc1ccccc1Cl	IL1B secr inh inconclusive, HT1080-NT tox inconclusive, DT40 TDP1 no CPT 7.3µM, DT40 TDP1 CPT 18µM, HT1080 IDH1KD tx inconclusive
CC1CCC(NC(=O)c2cc3ccccc3cc2O)CC1 (centres undefined)	DT40 TDP1 no CPT inconclusive, DT40 TDP1 CPT inconclusive
C[C@@H]1C(=O)O[C@H]2C[C@@]34[C@H]5C[C@@H](C(C)(C)C)[C@]36[C@@H](OC(=O)[C@@H]6O)O[C@@]4(C(=O)O5)[C@]21O	none
O=C(Cc1ccccc1)NCC(=O)OCC(=O)c1ccc2ccccc2c1	none (no result: IL1B secr inh, HT1080-NT tox, HT1080 IDH1KD tx)
CN1c2ccccc2C(C)(C)C12CC(c1ccc(S(=O)(=O)N3CCCCC3)cc1)=NO2 (centres undefined)	DT40 TDP1 no CPT 21µM, DT40 TDP1 CPT inconclusive
CC(C)(C)N1CC(C(=O)Nc2ccc(S(=O)(=O)N3CCCCC3)cc2)CC1=O (centres undefined)	DT40 TDP1 no CPT 1.6µM, DT40 TDP1 CPT inconclusive
COc1cc(/C=C2\SC(N)=NC2=O)ccc1O	IL1B secr inh -83.0, HT1080-NT tox inconclusive, DT40 TDP1 no CPT 4.61µM, DT40 TDP1 CPT 11.6µM, HT1080 IDH1KD tx 18.4µM
Cn1c(/C(C#N)=C(\O)COc2ccc3ccccc3c2)nc2ccccc21	DT40 TDP1 no CPT 25.9µM, DT40 TDP1 CPT inconclusive
CCCS(=O)(=O)NC(=O)C1(C)CCN(C(=O)c2ccc(OC)cc2OC)C1 (centres undefined)	none
CC1(C)C(C=C(Cl)Cl)C1C(=O)N/N=C/c1ccccc1F (centres undefined)	DT40 TDP1 no CPT 29µM, DT40 TDP1 CPT inconclusive
Cn1ccc2c(-c3cccc(C=O)c3)cc3c(c21)C1CCC3O1 (centres undefined)	DT40 TDP1 no CPT inconclusive, DT40 TDP1 CPT inconclusive
C[C@@H]1CN([C@H](C)CO)C(=O)c2cc(Br)cnc2O[C@H]1CN(C)C(=O)Cc1ccccc1	none
COC(=O)c1ccc2nc(-c3ccc(OC)c(OC)c3)c(Cc3ccsc3)n2c1	DT40 TDP1 no CPT 23µM, DT40 TDP1 CPT 16µM
CCCC(=O)c1ccc(N2CCN(C(=O)c3ccccc3Br)CC2)c(F)c1	DT40 TDP1 no CPT 13µM, DT40 TDP1 CPT 18µM
COc1cc(/C=C2\SC(=O)NC2=O)ccc1Oc1cnccn1	none
COc1ccc(NC(=O)C(C)Sc2ccccc2)cc1 (centres undefined)	none
CCc1nc2ccc(C(=O)Nc3cc(-c4ccccc4)ccc3OC)cn2c1N(C)Cc1nccs1	IL1B secr inh -80, HT1080-NT tox inconclusive, DT40 TDP1 no CPT 9.2µM, DT40 TDP1 CPT 13µM, HT1080 IDH1KD tx 23µM
Cc1ccc(CSCCC(=O)N2CCN(c3cc(C)ccc3C)CC2)cc1	DT40 TDP1 no CPT 13µM, DT40 TDP1 CPT 23µM (no result: IL1B secr inh, HT1080-NT tox, HT1080 IDH1KD tx)
CCOC1=C2CN(S(=O)(=O)c3ccc(C)cc3)[C@H](c3ccc(CC)cc3)C[C@@H]2N(S(=O)(=O)c2ccc(C)cc2)[C@H](c2ccccc2)C1	DT40 TDP1 no CPT inconclusive, DT40 TDP1 CPT inconclusive
CN(C)CCCN(C(=O)c1ccco1)c1nc2ccc(Cl)cc2s1	HT1080-NT tox inconclusive, DT40 TDP1 no CPT 16µM, DT40 TDP1 CPT 18µM, HT1080 IDH1KD tx 18µM
Cc1cc(C)c(OCC(=O)N(Cc2ccc(N(C)C)cc2)CC2CCCO2)c(C)c1 (centres undefined)	DT40 TDP1 no CPT 10.3µM, DT40 TDP1 CPT 16.4µM (no result: IL1B secr inh, HT1080-NT tox, HT1080 IDH1KD tx)
Nc1sc(-c2ccccc2)cc1C(=O)N/N=C/c1ccc(Cl)cc1	DT40 TDP1 no CPT inconclusive, DT40 TDP1 CPT inconclusive
Cn1nccc1C(=O)Nc1ccc2c(c1)OCO2	none
O=C(CSc1nc(-c2ccccc2)cc(=O)[nH]1)Nc1ccc(F)c(F)c1	none
COCC(=O)N1CCCC(C(=O)c2ccc(Oc3ccccc3)cc2)C1 (centres undefined)	DT40 TDP1 no CPT 8.2µM, DT40 TDP1 CPT inconclusive
COc1cc(Cl)c(C)cc1NC(=O)CSC1=NCCS1	IL1B secr inh inconclusive, DT40 TDP1 no CPT inconclusive, DT40 TDP1 CPT inconclusive
O=C(CS(=O)(=O)Cc1ccccc1)NCc1ccccc1Cl	IL1B secr inh inconclusive
Cc1cccc(C(=O)NCC(c2cccs2)N2CCOCC2)c1 (centres undefined)	HT1080 IDH1KD tx inconclusive
Cc1c(O)cc2n(c1=O)-c1ccccc1C2(C)C	none
COc1ccc(NS(=O)(=O)c2ccc(Cl)c(NC(=O)c3ccccc3F)c2)cc1	DT40 TDP1 no CPT inconclusive, DT40 TDP1 CPT inconclusive
COc1ccc(-c2[nH]ncc2CN(CCO)Cc2cccs2)c(F)c1	DT40 TDP1 no CPT inconclusive
COc1ccc(C(=O)N2CCC(CCC(=O)Nc3cccc(C)c3)CC2)cc1	none
CC(C)CC1C(=O)N(Cc2cn(CCC3OCCCO3)nn2)CCS(=O)(=O)N1Cc1ccc(-c2ccc(Cl)nc2)cc1 (centres undefined)	DT40 TDP1 no CPT 21µM, DT40 TDP1 CPT inconclusive
C/C(=N\Nc1ccc([N+](=O)[O-])cc1)c1ccc(N2CCOCC2)cc1	none
CN(C)c1ccc(/C=C/c2ccncc2)cc1	DT40 TDP1 no CPT 26µM!
